High-throughput results (PubChem BioAssay)
IL1B secr inh: inflammasome signaling inhibition, IL-1 beta readout. THP-1 LPS/ATP IL-1B secretion, AlphaLISA, 16 h; active compounds read low. activity change, % at 57.5 µM. hit rate 4.7% among 360,000; in the data active = activity change below about -50%; inconclusive = mostly about -30% to -49%; also: % is scaled to controls: 0 for no effect and ±100 for the full control effect
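Secreted IL-1B measured by AlphaLISA bead assay after 16 h compound exposure of THP-1 cells; compounds (final up to 57.5 uM) added 1 h before LPS (250 ng/mL) and ATP (1.25 mM) stimulation; lower signal means less secretion.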
S-ASM inh: inhibitors of human secretory acid sphingomyelinase; Potency, µM (highest dose often 57.5 µM), for the others: at the highest dose activity change, negative = inhibition, most hits filed as inhibitors; P17405; hit rate 0.006% among 340,000; placental ASM, HMU-PC fluorogenic substrate, 60 min; also: potency is read from the fitted curve at half-maximal effect
Target sequence (P17405 47-631 limits assumed): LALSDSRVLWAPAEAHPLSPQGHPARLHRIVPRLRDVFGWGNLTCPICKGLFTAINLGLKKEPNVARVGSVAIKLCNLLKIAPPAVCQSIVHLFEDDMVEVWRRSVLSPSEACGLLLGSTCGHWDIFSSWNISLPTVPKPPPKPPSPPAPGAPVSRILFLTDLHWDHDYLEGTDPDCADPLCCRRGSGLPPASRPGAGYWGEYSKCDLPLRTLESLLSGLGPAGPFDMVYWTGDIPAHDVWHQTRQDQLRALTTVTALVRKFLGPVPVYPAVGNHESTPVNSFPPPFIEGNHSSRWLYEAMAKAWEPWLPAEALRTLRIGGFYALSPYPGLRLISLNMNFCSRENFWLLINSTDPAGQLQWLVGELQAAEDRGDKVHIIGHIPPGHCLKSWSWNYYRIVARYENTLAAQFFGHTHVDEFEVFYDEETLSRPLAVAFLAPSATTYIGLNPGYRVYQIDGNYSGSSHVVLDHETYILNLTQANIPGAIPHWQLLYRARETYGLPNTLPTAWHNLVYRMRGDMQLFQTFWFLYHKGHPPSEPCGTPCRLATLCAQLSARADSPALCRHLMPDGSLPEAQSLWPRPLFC
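Fluorogenic HMU-PC substrate (9 uM final) is turned over by placental ASM in 60 min at 37 C after a 10 min compound preincubation. Reaction ended by alkaline stop (pH 10), with fluorescence read at 386/447 nm.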
TDP1 cell CPT: growth inhibition of DT40 Tdp1-/-;hTDP1 cells with camptothecin (screen for TDP1 inhibitors). hit rate 12% among 420,000. chicken DT40 Tdp1-/-;hTDP1 cells + 20 nM CPT, ATP luminescence, 48 h. AID 686979. Potency, µM (top dose mostly 46.2 µM), without a hit: at the top dose activity change, negative = growth inhibition, actives largely listed as inhibitors; also: potency is read from the fitted curve at half-maximal effect; % is scaled to controls: 0 for no effect and ±100 for the full control effect; nearly all actives have a fitted effect of over 55% in size
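Chicken DT40 Tdp1-/- cells stably complemented with human TDP1 were seeded at 400 cells/well in medium containing 20 nM camptothecin, exposed to pin-transferred compounds, and grown at 37 °C for at least 48 hr. Viability was read as ATP luminescence.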
HepG2 tox: kills HepG2 cells in TGF-b inhibitor counter-screen; HepG2 CAGA-GFP viability, ATP luminescence, 18 h; hit rate 0.76% among 410,000; Potency, µM (series often up to 46.1 µM), inactives show at the highest dose activity change, negative = cytotoxicity, hits mostly cytotoxic; also: potency is read from the fitted curve at half-maximal effect
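HepG2 CAGA-GFP cells (1000/well, DMEM with 1% FBS) received compound, then TGF-beta at 500 pg/mL final, and were incubated 18 hours at 37 degrees C. Viability was read by CellTiter-Glo luminescence. Media-only wells were set as complete cell-killing and DMSO as no toxicity.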
TGFb inhibitor: inhibitors of TGF-b signaling; HepG2 CAGA-GFP TGF-b/SMAD3 reporter, GFP fluorescence, 18 h; TGF-beta stimulated, 500 pg/mL final; Potency, µM (doses to about 46.1 µM), for the others: at the highest dose activity, negative = inhibition, usual class: inhibitors; hit rate 1.2% among 410,000; AID 588855; also: potency is read from the fitted curve at half-maximal effect; % is scaled to controls: 0 for no effect and ±100 for the full control effect; nearly all actives have a fitted effect of over 65% in size
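First, reporter cells (HEPG2 CAGA-GFP) rested 2 h at 37 degrees C. Next, compounds were pinned in and TGF-beta added to 500 pg/mL final. After 18 h, GFP was imaged per cell and summed per well.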
TDP1 cell noCPT: qHTS for Inhibitors of human tyrosyl-DNA phosphodiesterase 1 (TDP1): qHTS in cells in absence of CPT; DT40 Tdp1-/- hTDP1 cells, no CPT, ATP luminescence, 48 h; Potency, µM (top dose mostly 46.2 µM), without a hit: at the top dose activity change, negative = growth inhibition, hits mostly inhibitors; hit rate 15% among 420,000; AID 686978, 2013; also: potency is read from the fitted curve at half-maximal effect; % is scaled to controls: 0 for no effect and ±100 for the full control effect; nearly all actives have a fitted effect of over 55% in size
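Chicken DT40 Tdp1-/- cells complemented with human TDP1, screened without camptothecin (DMSO vehicle only), 400 cells/well. Compounds pin-transferred, cells incubated at 37 °C for at least 48 hr. Growth read as ATP-dependent luminescence (CellTiter-Glo, 30 min at RT).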
* marks the source's active call; other numbers are inactive results; ? = inconclusive; . = no result shown. An excerpt weighted towards active compounds, which were near 19% of everything screened. Unless noted, calls follow the shape of the dose curve; as a rule, active = well fitted curve in the direction sought with a large enough effect; inconclusive = small, poorly fitted or top-dose-only effect, or another doubt; inactive = no such curve, though single readings can be large; an effect the other way counts as inactive or inconclusive.

SMILES | IL1B secr inh | S-ASM inh | TDP1 cell CPT | HepG2 tox | TGFb inhibitor | TDP1 cell noCPT
CCN(C(=O)C1CCN(S(=O)(=O)c2ccc3c(c2)CCCN3C(C)=O)CC1)c1cccc(C)c1 | . | . | ? | -24% | ? | 23µM*
Cc1cc(C)n2c(NC3CCCCC3)c(-c3cccnc3)nc2n1 | -6 | . | ? | . | . | 16µM*
CCOC(=O)c1cn(Cc2ccccc2)c(C(=O)OC(C)(C)C)c1O | -2 | -3% | 23µM* | -22% | -3% | -11%
O=C(Nc1ccc(Cl)cc1)Nc1nnc(CSc2ccc(Cl)cc2)s1 | -58* | -1% | 4.6µM* | -1% | -8% | 2.6µM*
COC(=O)[C@@]12C[C@@H](CC(=O)NCc3cccs3)C(=O)N(Cc3ccc4c(c3)OCO4)C1=CCC(C)(C)C2 | -9 | . | ? | . | . | ?
CC1(C(=O)Nc2cnc3ccccc3c2)CCN1CCOc1ccccc1 (stereo unspecified) | -19 | . | ? | -3% | 20% | ?
Cc1nc2cc3nc(C(F)(F)F)[nH]c3cc2[nH]1 | -5 | 2% | ? | 27% | 0% | ?
O=C(NC(c1ccc(F)cc1)c1cnccn1)C1CCN(CCOc2ccc(Cl)cc2Cl)CC1 (stereo unspecified) | . | . | ? | -34% | ? | 16µM*
CCOc1ccc(Nc2nc(-c3sc(N)nc3C)cs2)cc1 | ? | -4% | ? | -19% | ? | ?
COc1cc(NC(=O)CSc2cc(=O)n(C)c3ccccc23)cc(OC)c1OC | . | . | 10µM* | -8% | 39% | ?
CN1CC(=O)N(CC(=O)Nc2ccc(Cl)c(C(F)(F)F)c2)c2ccccc2C1=O | . | . | ? | -2% | -2% | ?
CCOC(=O)N1CCN(C(=O)c2nn(C)c3c2CSc2ccccc2-3)CC1 | -17 | -1% | ? | -7% | -12% | 16µM*
CN1C(=O)NC2(O)C(=O)c3ccccc3C12O (stereo unspecified) | 35 | 2% | 12µM* | 10µM* | -4% | 10µM*
COc1ccc2oc(C(=O)OCC(=O)NCCc3ccc(S(N)(=O)=O)cc3)c(C)c2c1 | -18 | -7% | ? | -2% | 4% | ?
C=C(C)CN(CC)C(=O)CCc1nnc(CCc2c[nH]c3ccccc23)o1 | -19 | 2% | -10% | -16% | -17% | -25%
COc1cccc(-c2cc(C(=O)NCCCN3CCOCC3)no2)c1 | 4 | 1% | 20% | -2% | 0% | -9%
COc1ccccc1C(=O)NCC(=O)OC(C)C(=O)NC1CCCCC1C (stereo unspecified) | 8 | 4% | -9% | -2% | -1% | -12%
CC(C)(C)OC(=O)C(Cl)(C(=O)OC(C)(C)C)c1ccc2nnnn2n1 | -79* | 1% | ? | -17% | -1% | ?
CCCCOc1ccc(N2CC(C(=O)NCCc3ccc(OC)c(OC)c3)CC2=O)cc1 (stereo unspecified) | 4 | 14% | -3% | -20% | -19% | -27%
COc1ccc(CNc2ccc(S(N)(=O)=O)cc2)cc1 | 18 | 2% | -26% | 0% | -23% | ?
CC(C)c1nc2ccc(C(=O)NCCCN3CCN(c4ccccc4F)CC3)cc2o1 | . | . | ? | -26% | -27% | ?
CC(C)(CN1CCCC1)NC(=O)C1CCC(=O)N(CCCN2CCOCC2)C1 (stereo unspecified) | 6 | 5% | -1% | 12% | 0% | 16%
CC(=O)c1cccc(-c2ccnc3c2CC(C(=O)NCc2ccc(N4CCN(C)CC4)cc2)O3)c1 (stereo unspecified) | -12 | . | -40% | -7% | 7% | ?
CSCCNC(=O)c1ccc(OC2CCN(S(=O)(=O)N(C)C)CC2)cc1 | -11 | 1% | -12% | -1% | -19% | 2%
CC(=O)Oc1ccc(-c2nc(-c3ccccc3)no2)cc1 | . | . | ? | -43% | -5% | ?
SMILES | IL1B secr inh | S-ASM inh | TDP1 cell CPT | HepG2 tox | TGFb inhibitor | TDP1 cell noCPT
CCCSc1nc(=S)n(Cc2ccccc2)c(C)c1C(C)=O | -3 | -1% | -20% | -1% | 2% | 23µM*
O=C(NC1CCCCC1)C(c1ccncc1)n1c(=O)c(-c2ccccc2)nc2ccccc21 (stereo unspecified) | 3 | . | -17% | . | . | -25%
COc1ccc(CN(C(=O)CSc2nnc(-c3c[nH]c4ccccc34)o2)c2ccc(F)cc2)cc1OC | -83* | -9% | 8.2µM* | 4% | -26% | 9.2µM*
COc1cccc(C2CC3(CC(C)(C)NC(=S)N3)Oc3cc(O)ccc32)c1 (stereo unspecified) | 0 | -1% | 12µM* | -3% | -1% | 9.2µM*
CCOc1ccc(-c2cc(CCCC(=O)NCc3ccco3)no2)cc1 | 18 | 0% | ? | -23% | -15% | 21µM*
CCOC(=O)C1(CCCc2ccccc2)CCN(C(=O)c2ccoc2)CC1 | -5 | -4% | -24% | 9% | -11% | ?
Cc1c(C(=S)Nc2ccccc2)cnn1-c1ccc([N+](=O)[O-])cc1 | 0 | -10% | 16µM* | -36% | -14% | ?
CCn1cc2nc(SCC(=O)Nc3cc(OC)ccc3OC)n(Cc3ccc(Cl)cc3)c(=O)c2n1 | . | . | 12µM* | -1% | ? | 8.2µM*
COc1ccc(CN2CCn3ncc(C(=O)Nc4cc(C)cc(C)c4)c3C2=O)cc1 | -4 | 0% | 5.8µM* | 4% | -11% | ?
O=C(Nc1ccc(C(F)(F)F)cc1)c1cc(S(=O)(=O)NC2CCCCC2)ccc1F | . | . | 13µM* | -103% | 13µM* | 18µM*
COc1ccc(C(=O)NC(=S)Nc2ccccc2N2CCCCC2)cc1[N+](=O)[O-] | 18 | -14% | 12µM* | 11% | 0% | 6.5µM*
O=C(CCOc1ccccc1)Nc1ccnn1C1CCN(Cc2ccc(F)cc2)CC1 | 0 | -1% | -26% | -28% | 6% | -18%
Cc1[nH]c2ccccc2c1/C=C/c1nc2ccccc2c(=O)n1-c1cccc([N+](=O)[O-])c1 | 1 | -4% | ? | -17% | -1% | 18µM*
COc1ccc(C2C(=O)c3ccccc3C2=O)cc1OC | 5 | 6% | ? | 3% | 19% | -9%
COc1ccc(C(C)=O)cc1COC(=O)c1cnc(Cl)c(Cl)c1 | -82* | -2% | -6% | -6% | ? | -3%
